Source: PubChem BioAssay (National Center for Advancing Translational Sciences (NCATS))
Lassa entry inh: qHTS for Inhibitors of binding or entry into cells for Lassa Virus | Lassa virus pseudotype entry inhibition, cell reporter | hit rate 1.2% among 300,000 | Potency, µM (titrated, usually from 37.9 µM), without a hit: at the highest dose activity change, negative = inhibition, hits mostly inhibitors | AID 540256, 2011; calls by dose curve; tested in HEK293 cells; further: potency means the concentration at half of the fitted maximal effect; on the % scale 0 is the no-effect control and ±100 the full control effect; nearly all actives have a fitted effect of over 50% in size
SARS PLP yeast: qHTS of Yeast-based Assay for SARS-CoV PLP. S. cerevisiae expressing SARS-CoV PLpro, growth rescue. Potency, µM (titrated, usually from 32.9 µM), for inactives: at the top dose activity, positive = growth rescue, usual class: activators. hit rate 0.19% among 330,000; calls by dose curve; further: potency means the concentration at half of the fitted maximal effect; 0% is about no effect; nearly all actives have a fitted effect of over 55% in size
FMDV antiviral: High Throughput Screening for Foot and Mouth Disease Virus Antivirals | FMDV antiviral cell-based qHTS | Potency, µM (doses to about 57.9 µM), for inactives: top-dose activity change, negative = inhibition, most hits filed as inhibitors | hit rate 1.2% among 410,000; calls by dose curve; tested in HEK293T cells; further: read-out not given here; potency means the concentration at half of the fitted maximal effect; on the % scale 0 is the no-effect control and ±100 the full control effect; nearly all actives have a fitted effect of over 45% in size
Marburg entry inh: qHTS for inhibitors of binding or entry into cells for Marburg Virus. Marburg virus pseudotyped entry inhibition, cell reporter. Potency, µM (doses to about 37.8 µM), for the others: at the top dose activity change, negative = inhibition, hits mostly inhibitors. hit rate 1.8% among 300,000. AID 540276, 2011; calls by dose curve; tested in HEK293 cells; further: potency means the concentration at half of the fitted maximal effect; on the % scale 0 is the no-effect control and ±100 the full control effect
HCV inh: qHTS Assay for Inhibitors of Hepatitis C Virus (HCV) | Huh7.5.1 HCVcc-Cre infection, luciferase reporter, 44 h | Potency, µM (doses to about 41.8 µM), without a hit: at the highest dose activity change, negative = inhibition, most hits filed as inhibitors | hit rate 3.4% among 340,000 | AID 651820, 2012; active means well fitted inhibition curve with a large enough effect; inconclusive means small, poorly fitted or top-dose-only effect, or another doubt; inactive means no such curve, though single readings can be large or run the other way; further: potency means the concentration at half of the fitted maximal effect; on the % scale 0 is the no-effect control and ±100 the full control effect
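After 44 h co-culture of compound, cells and HCVcc-Cre (~0.5 moi), substrate is added for 15 min at room temperature and luciferase measured over 15 sec. Cells were seeded at 1,000/well and pre-cultured 4 h.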
HCMV inh: qHTS Assay for inhibitors of the human cytomegalovirus (HCMV); HFF cells, HCMV-luciferase reporter, 72 h; hits give low values; activity change, negative = inhibition, % at 57.5 µM; hit rate 4.5% among 410,000; in the data active means activity change below about -60%; inconclusive means no clear call, values can overlap the other calls; inactive means above about -39%; further: on the % scale 0 is the no-effect control and ±100 the full control effect
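After 16 h attachment at 37C, HFF cells received test compound and HCMV-luciferase (1 PFU/cell); reporter luminescence read 72 h later, data normalized against buffer-only and known inhibitor Salinomycin.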
Active calls of the source: *; ? = inconclusive; / = no result shown; [ ] = remark or other dose. Only some compounds are listed: those with a hit (about 8% of all), similar ones and a draw of the others.

SMILES	Lassa entry inh	SARS PLP yeast	FMDV antiviral	Marburg entry inh	HCV inh	HCMV inh
COC(=O)N[C@@H](c1cccc(F)c1)[C@]1(C(=O)OC)CCCC1=O	/	/	/	3%[14.2 µM]	/	/
CC(=O)c1cn(CC(=O)Nc2ccccc2C)c2ccccc12	-28%	1%	?	?	?	-68*
CCOC(=O)N1CCN(c2ccc(S(=O)(=O)N3CCOCC3)cc2[N+](=O)[O-])CC1	20%	-2%	-16%	-7%	-6%	-11
CCCCCCCCCCCCCCCC[n+]1ccc(C(N)=O)cc1	?	-20%	?	-16%	7%	-86*
COc1cccc(/C=C(\C#N)C(=O)Nc2ccc(NC(C)=O)cc2)c1OC	?	/	8%	/	/	39
CCCCCCCCCCCCCCCC(=O)NCC(COP(=O)([O-])OCC[N+](C)(C)C)OCC (stereo not given)	-11%	/	/	6.5µM*	/	/
COC(=O)c1[nH]c2c(c1C)C(=O)CC(c1cccs1)C2 (stereo not given)	?	-2%	-4%	?	?	-76*
Cc1nc(NC(=O)c2cccs2)ccc1Br	6.3µM*	-3%	1%	?	?	58
CCOc1cc(NS(=O)(=O)c2ccccc2)c(OCC)cc1NC(=O)c1ccco1	-6%	-3%	-15%	-14%	-7%	-101*
CCOC(=O)CC1(C)c2nc(NC(C)=O)sc2Cc2sc(NC(C)=O)nc21	/	/	22%	/	/	-97*
COc1ccc(S[C@]2(C(=O)N3CCCC3)CC(=O)N(c3ccc(C#N)cc3)[C@@H]2c2ccc(OC)cc2)cc1	/	/	/	/	/	-25
COc1ccc(Nc2cc(C)nc3ccccc23)cc1	-1%	/	-15%	?	?	?
CCc1ccc2oc(-c3cccc(NC(=O)c4ccc(-c5cccc([N+](=O)[O-])c5)o4)c3)nc2c1	17%[46.1 µM]	/	33%	?	/	66
COc1ccc(/C=C2\SC(=N)N(c3nccs3)C2=O)cc1OC	-24%[46.1 µM]	-40%	?	?	?	-94*
CCC(C)NC(=O)Cn1c(=O)ccc2cc(S(=O)(=O)N3CCCC3)ccc21 (stereo not given)	-5%[46.1 µM]	/	-9%	/	/	3
CCN(CC)CCNC(=S)Nc1ccc2nc(N3CCN(CC)CC3)cc(C)c2c1	-20%[46.1 µM]	1%	-15%	?	?	?
Cn1c2ccccc2c2cc(/C=N/NC(=O)c3ccccc3F)ccc21	/	-9%	-6%	/	14µM*	-3
CCS(=O)(=O)N1Cc2ccccc2CC1C(=O)Nc1ncc(C)s1 (stereo not given)	18%	1%	69%	3%	0%	23
CCOC(=O)N1CCC(NC(=O)c2ccc3c(c2)ncn3C2CCCC2)CC1	/	-3%	8%	/	-1%	-68*
CCC(C)NC(=O)Cn1c(=O)n(Cc2ccc(C(=O)NCc3ccc(C)cc3)cc2)c(=O)c2ccccc21 (stereo not given)	-17%[46.1 µM]	/	0%	5%[46.1 µM]	/	-79*
O=[N+]([O-])c1cc2c(cc1/C=N\NS(=O)(=O)c1ccccc1)OCO2	-28%	7%	/	?	8%	-84*
C=CCNC(=O)c1ccc(N(Cc2ccc(Cl)cc2)S(C)(=O)=O)cc1	/	0%	-9%	/	5%	-20
CC(=O)c1cn(CC(=O)Nc2c(C)cccc2C)c2ccccc12	-15%	-7%	?	?	5.6µM*	-75*
Cc1c(C(=O)NCc2ccc(F)cc2)sc2ncnc(NCC3CCCO3)c12 (stereo not given)	/	/	-13%	/	/	/
O=C(OCCOc1ccc(Cl)cc1)c1cc(S(=O)(=O)N2CCCCC2)ccc1N1CCOCC1	/	/	?	/	3.5µM*	?
CC(=O)Nc1ccc2c(c1)C(=O)c1ccccc1C2=O	4%	-11%	57%	3%	10µM*	34
Cc1nn(CCC(=O)Nc2ccc(Cl)cc2)c(C)c1S(=O)(=O)N1CCCCC1	-1%[46.1 µM]	/	-23%	/	/	?
